# Values of other authors, collected in PubChem BioAssay AID977611.
# Out of some 3,900 compounds screened, about 3,900 (100%) were called active. No cut-off is given here; in the data, nearly all actives have Kd up to about 4200 µM. The set was probably picked from earlier hits. The list shows a part of the results. Starred links: 1 amine or outer side, 2 acyl side, 3 side chain; linkers in the order of their positions; H or OH if unused. *1 amine or outer side, *2 acyl side, *3 side chain or, on linkers, in order; H or OH if unused. Positions of bridges follow the written chain, without caps; N, C: chain ends. Where a SMILES comes first, the peptide text is derived from it. Non-standard residues stand in square brackets, D forms with d. Square brackets hold non-standard residues; d marks the D form. Residues, ends and D or L forms follow the SMILES beside them. Bridges are numbered along the chain shown (N, C = ends). Peptide text beside a SMILES is read from it. [ ]: non-standard residue; d: D form. Orn(CH(NH2)2) = NC(N)NCCC[C@H](N)C(=O)O; X1 = O=C([C@@H]1CC[C@H](O)N1[*:1])[*:2]; TBMB = c1c(C[*:1])cc(C[*:3])cc1C[*:2]
# Assay: PubChem AID 977611
# Conditions: PDB protein-ligand complexes, literature Kd
compound,measurement,setting,value
CC(C)[C@H](NC(=O)[C@H](CCC(N)=O)NC(=O)[C@@H](NC(=O)[C@H](CCC(=O)O)NC(=O)[C@H](CCCNC(N)N)NC(=O)[C@H](CCCNC(N)N)NC(=O)[C@@H](NC(=O)[C@H](CCCNC(N)N)NC(=O)[C@H](CO)NC(=O)[C@H](CO)NC(=O)[C@@H](N)CCCNC(N)N)[C@@H](C)O)[C@@H](C)O)C(=O)O (H-[Orn(CH(NH2)2)]SS[Orn(CH(NH2)2)]T[Orn(CH(NH2)2)][Orn(CH(NH2)2)]ETQV-OH),Kd,"protein: second PDZ domain of MAGI-1 (Membrane-associated guanylate kinase), PDB entry 2kpl",0.23 µM (active)
CC(C)C[C@H](NC(=O)[C@H](CCCNC(N)N)NC(=O)[C@@H](NC(=O)[C@H](CC(=O)O)NC(=O)[C@@H](N)CCC(N)=O)[C@@H](C)O)C(=O)O (HELM PEPTIDE1{Q.D.T.[NC(N)NCCC[C@H](N[*:1])C(=O)[*:2]].L}$$$$V2.0),Kd,"protein: Na(+)/H(+) exchange regulatory cofactor NHE-RF1, PDB entry 2m0u",0.365 µM (active)
same,Kd,"protein: Na(+)/H(+) exchange regulatory cofactor NHE-RF1, PDB entry 2m0v",1.08 µM (active)
CSCC[C@H](NC(=O)[C@H](CC(C)C)NC(=O)[C@H](C)NC(=O)[C@H](CC(=O)O)NC(=O)[C@H](CC(C)C)NC(=O)[C@H](C)NC(=O)[C@H](C)NC(=O)[C@@H](NC(=O)[C@H](C)NC(=O)[C@H](C)N)[C@@H](C)O)C(=O)N[C@@H](C)C(=O)N[C@@H](CO)C(=O)N[C@@H](CC(C)C)C(=O)O (H-AATAALDALMASL-OH),Kd,"protein: Protein-tyrosine kinase 2-beta, Pyk2 FAT domain, PDB entry 3u3f",8 µM (active)
CC(C)C[C@H](NC(=O)[C@H](C)NC(=O)[C@H](CC(=O)O)NC(=O)[C@H](CC(C)C)NC(=O)[C@@H](N)CC(=O)O)C(=O)N[C@@H](CC(C)C)C(=O)N[C@@H](C)C(=O)N[C@@H](CC(=O)O)C(=O)N[C@@H](CC(C)C)C(=O)N[C@@H](CCC(=O)O)C(=O)O (H-DLDALLADLE-OH),Kd,"protein: Alpha-parvin, PDB entry 2k2r",1300 µM (active)
CC(C)[C@H](NC(=O)[C@H](CCC(N)=O)NC(=O)[C@@H](NC(=O)[C@H](CCC(=O)O)NC(=O)[C@H](CC(N)=O)NC(=O)[C@H](CCCNC(N)N)NC(=O)[C@H](CCC(N)=O)NC(=O)[C@H](CCCNC(N)N)NC(=O)[C@@H](NC(=O)[C@H](CCCNC(N)N)NC(=O)[C@@H]1CC[C@H](O)N1)[C@@H](C)O)[C@@H](C)O)C(=O)O (H-[X1][Orn(CH(NH2)2)]T[Orn(CH(NH2)2)]Q[Orn(CH(NH2)2)]NETQV-OH),Kd,"protein: Disks large homolog 1, PDB entry 2m3m",9.63 µM (active)
CC(C)C[C@H](NC(=O)[C@H](CCC(=O)O)NC(=O)[C@H](CC(C)C)NC(=O)[C@H](CC(C)C)NC(=O)[C@H](CC(C)C)NC(=O)[C@H](CCCNC(N)N)NC(=O)[C@H](CC(=O)O)NC(=O)[C@H](CC(C)C)NC(=O)[C@H](CCC(=O)O)NC(=O)[C@H](CO)NC(=O)[C@@H](N)CC(C)C)C(=O)N[C@@H](CC(N)=O)C(=O)O (H-LSELD[Orn(CH(NH2)2)]LLLELN-OH),Kd,"protein: Focal Adhesion Targeting Domain(FAT), PDB entry 1ow8",4 µM (active)
CC(C)C[C@H](NC(=O)[C@H](C)NC(=O)[C@H](C)NC(=O)[C@H](CC(C)C)NC(=O)[C@H](CCCNC(N)N)NC(=O)[C@H](CCCNC(N)N)NC(=O)[C@H](CO)NC(=O)[C@H](CC(C)C)NC(=O)[C@H](CCC(N)=O)NC(=O)[C@H](CC(=O)O)NC(=O)[C@@H](N)CCC(=O)O)C(=O)N[C@@H](CCCNC(N)N)C(=O)N[C@@H](CC(N)=O)C(=O)O (H-EDQLS[Orn(CH(NH2)2)][Orn(CH(NH2)2)]LAAL[Orn(CH(NH2)2)]N-OH),Kd,"protein: Vacuolar protein sorting-associating protein 4A, PDB entry 2jq9",33.4 µM (active)
CSCC[C@H](NC(=O)[C@H](CC(C)C)NC(=O)[C@H](CCC(=O)O)NC(=O)[C@H](CC(=O)O)NC(=O)[C@H](CC(C)C)NC(=O)[C@H](CCC(=O)O)NC(=O)[C@H](CCCNC(N)N)NC(=O)[C@@H](N)[C@@H](C)O)C(=O)N[C@@H](C)C(=O)N[C@@H](CO)C(=O)N[C@@H](CC(C)C)C(=O)N[C@@H](CO)C(=O)O (H-T[Orn(CH(NH2)2)]ELDELMASLS-OH),Kd,"protein: Focal Adhesion Targeting Domain(FAT), PDB entry 1ow6",4 µM (active)
same,Kd,"protein: Focal Adhesion Targeting Domain(FAT), PDB entry 1ow7",4 µM (active)
CC(C)C[C@@H]1NC(=O)[C@H](CCCNC(N)N)NC(=O)[C@H](CCCNC(N)N)NC(=O)[C@H]([C@@H](C)O)NC(=O)[C@H](CO)NC(=O)[C@H](CC(C)C)NC(=O)[C@H](CC(=O)O)NC(=O)[C@H](Cc2ccccc2)NC(=O)[C@H](CCC(N)=O)NC(=O)[C@@H](N)CSSC[C@@H](C(=O)O)NC(=O)[C@H](CCCCN)NC1=O,Kd,"protein: cetuximab Fab, PDB entry 4gw1",0.43 µM (active)
CC(C)C[C@@H]1NC(=O)[C@H](C)NC(=O)[C@H](CCCNC(N)N)NC(=O)[C@H](CO)NC(=O)[C@H](CO)NC(=O)[C@H](CC(C)C)NC(=O)[C@H](CC(N)=O)NC(=O)[C@H](Cc2ccc(O)cc2)NC(=O)[C@H](CCC(N)=O)NC(=O)[C@@H](N)CSSC[C@@H](C(=O)O)NC(=O)[C@H](CCCCN)NC1=O,Kd,"protein: cetuximab Fab, PDB entry 4gw5",3.5 µM (active)
CSCC[C@@H]1NC(=O)[C@H](CCC(=O)O)NC(=O)[C@H](Cc2ccc(O)cc2)NC(=O)[C@H](CO)NC(=O)[C@H](CC(=O)O)NC(=O)[C@H](C)NC(=O)CNC(=O)[C@@H](N)CSSC[C@@H](C(=O)O)NC(=O)[C@H](CCCCN)NC(=O)[C@H](CCCNC(N)N)NC(=O)[C@H](C(C)C)NC(=O)CNC(=O)[C@H](CC(=O)O)NC(=O)[C@H](CCC(=O)O)NC(=O)[C@H](CCC(=O)O)NC1=O (H-CGADSYEMEEDGV[Orn(CH(NH2)2)]KC-OH; disulfide 1-16),Kd,"protein: mAb175 Antibody targeting a locally misfolded region of tumor associated EGFR, PDB entry 3g5y",0.035 µM (active)
same,Kd,"protein: mAb806 Antibody targeting a locally misfolded region of tumor associated EGFR, PDB entry 3g5v",0.016 µM (active)
CC(C)[C@@H]1NC(=O)[C@H](CCC(=O)O)NC(=O)[C@H](Cc2ccc(O)cc2)NC(=O)[C@H](CCCNC(N)N)NC(=O)[C@H](CO)NC(=O)[C@@H](NC(=O)[C@H](C)N)CSCc2cc3cc(c2)CSC[C@H](NC(=O)[C@H](CC(=O)O)NC1=O)C(=O)N[C@@H](CCCNC(N)N)C(=O)NCC(=O)N[C@@H](CCCNC(N)N)C(=O)NCC(=O)N[C@@H](CO)C(=O)N[C@@H](C)C(=O)N[C@H](C(=O)O)CSC3 (H-ACS[Orn(CH(NH2)2)]YEVDC[Orn(CH(NH2)2)]G[Orn(CH(NH2)2)]GSAC-OH; linker 2-9-16 via TBMB),Kd,"protein: Urokinase-type plasminogen activator, PDB entry 3qn7",0.157 µM (active)
OC(C[n+]1cccc(F)c1)([P+](O)(O)O)[P+](O)(O)O,Kd,"protein: Leshmaniasis major Farnesyl diphosphate synthase, PDB entry 4k10",0.12 µM (active)
OC(C[n+]1cccc(-c2ccccc2)c1)([P+](O)(O)O)[P+](O)(O)O,Kd,"protein: Leshmaniasis major Farnesyl diphosphate synthase, PDB entry 4jzb",0.342 µM (active)
